Each structure is given as a SMILES string. Results filed as inconclusive are left out. Calls of active or inactive are those of the source. The calls were made as follows: active = hit-call score of the fitted dose curve at least 0.9, where 1 is the maximum; inconclusive = response in the unintended direction; inactive = score below 0.9.

In the assay the target is rainbow trout Glucocorticoid Receptor (GR), nr3c1 (gene 100136786) (UniProt P49843). Description: ATG_rtGR_EcoTox2: Attagene TRANS-FACTORIAL EcoTox-2 HepG2 Assay for rainbow trout Glucocorticoid Receptor (GR). The procedure: ATG_EcoTox2 is a cell-based, multiplexed assay created by modifying the existing Attagene TRANS-FACTORIAL system to include a panel of nuclear receptors from some or all the following species: human (Homo sapiens), african clawed frog (Xenopus laevis), rainbow trout (Oncorhynchus mykiss), japanese medaka (Oryzias latipes), and zebrafish (Danio rerio). The ECOTOX2-FACTORIAL format uses HepG2, a human liver cell line, with measurements taken at 24 hours after chemical dosing in a 24-well plate. ATG_rtGR_EcoTox2 is one of 29 assay components calculated in the ATG_EcoTox2 assay. It is designed to make measurements of mRNA induction, a form of inducible reporter, as detected with fluorescence intensity signals by Reverse transcription polymerase chain reaction (RT-PCR) and Capillary electrophoresis technology.The assay endpoint ATG_rtGR_EcoTox2 was analyzed in the positive analysis fitting direction relative to DMSO as the negative control and baseline of activity. Using a type of inducible reporter, measures of mRNA for gain-of-signal activity can be used to understand the reporter gene at the transcription factor-level as they relate to the gene for glucocorticoid receptor. Furthermore, this assay endpoint can be referred to as a primary readout, because this assay has produced multiple assay endpoints where this one serves a reporter gene function. To generalize the intended target to other relatable targets, this assay endpoint is annotated to the nuclear receptor intended target family, where the subfamily is steroidal.
Chain of rainbow trout Glucocorticoid Receptor (GR), nr3c1 (gene 100136786) (P49843 whole entry, looked up): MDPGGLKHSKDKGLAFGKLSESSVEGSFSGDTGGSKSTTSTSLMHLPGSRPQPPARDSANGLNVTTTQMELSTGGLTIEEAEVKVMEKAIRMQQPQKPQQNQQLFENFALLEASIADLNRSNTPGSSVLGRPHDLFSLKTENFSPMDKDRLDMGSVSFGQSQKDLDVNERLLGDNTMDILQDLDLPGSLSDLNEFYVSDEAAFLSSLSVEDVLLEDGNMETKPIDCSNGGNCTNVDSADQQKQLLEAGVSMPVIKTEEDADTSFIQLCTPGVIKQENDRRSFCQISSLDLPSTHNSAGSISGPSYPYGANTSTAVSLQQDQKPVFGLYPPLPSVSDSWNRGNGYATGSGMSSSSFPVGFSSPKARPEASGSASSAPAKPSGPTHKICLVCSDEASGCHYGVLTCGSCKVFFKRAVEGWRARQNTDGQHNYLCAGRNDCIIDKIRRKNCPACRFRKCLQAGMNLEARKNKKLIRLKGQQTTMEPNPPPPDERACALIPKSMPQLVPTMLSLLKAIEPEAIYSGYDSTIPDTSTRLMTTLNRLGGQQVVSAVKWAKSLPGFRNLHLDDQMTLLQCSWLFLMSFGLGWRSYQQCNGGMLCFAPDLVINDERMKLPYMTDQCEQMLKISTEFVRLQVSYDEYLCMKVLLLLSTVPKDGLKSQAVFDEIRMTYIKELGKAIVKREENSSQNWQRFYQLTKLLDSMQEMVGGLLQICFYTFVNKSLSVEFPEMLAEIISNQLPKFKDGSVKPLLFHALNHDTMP
Human liver HepG2 cells are transiently transfected with multiple reporter transcription units (MRTUs) in 6-well plates using FuGene 6 reagent (Roche; 3 ml FuGene/1 mg DNA). The MRTU constructs are regulated by a cis-regulating element (promoter). Each RTU expresses a GAL4-UAS that regulates the transcription of a nearby target reporter gene sequence. A major difference between the CIS and TRANS system is that in CIS activities of endogenous TFs are measured, whereas the TRANS assay evaluates changes in activities of exogenous, chimeric NR-Gal4 proteins. […] At the end of 24 hour incubation, total RNA was isolated using TriZol reagent (Invitrogen). The isolated RNA is then reverse-transcribed using oligo(dT) primer and Mo-MLV reverse transcriptase (Invitrogen) with DNAse I (Ambion) treatment for 30 min. The one-tenth of the produced cDNA was amplified by PCR using Taq DNA polymerase (Invitrogen) and two reporter sequence-specific primers. The PCR products were fluorescently labeled by primer extension with 6-arboxyfluorescein (6-FAM) 5'-labeled reporter sequence-specific primer (2 min at 95 C, 20 s at 68 C and 10 min at 72 C) and these products were digested with 5U of HpaI (New England Biolabs) for 2h at 37 C. The fragments were purified using Qiaquick PCR columns (Qiagen), analyzed on an ABI 3130xL genetic analyzer (Applied Biosystems) with peak positions identified by using a set of X-rhodamine (ROX)-labeled MapMarker1000 molecular weight standards (BioVentures). The raw capillary electrophoresis data was processed using Attagraph software (Attagene).
With `CC(c1cc2ccccc2s1)N(O)C(N)=O` (stereo unspecified), the molecule was classed as inactive.
Same read-out and setting: the result for `CC(C)OC(=O)C(C)(C)Oc1ccc(C(=O)c2ccc(Cl)cc2)cc1` reads “inactive”; that for `Cc1ccc(C)c(OCCCC(C)(C)C(=O)O)c1`, “inactive”; that for `C=C(c1ccc(C(=O)O)cc1)c1cc2c(cc1C)C(C)(C)CCC2(C)C`, “inactive”.
As usually defined, the AC50 is the concentration giving half of the maximal activity seen. As to `C[C@@H]1C[C@H]2[C@@H]3CCC4=CC(=O)C=C[C@]4(C)[C@@]3(F)[C@@H](O)C[C@]2(C)[C@@]1(O)C(=O)COP(=O)(O)O`, the concentration at half-maximal activity (AC50) was 0.0206 µM (active).
On to `CC(C)(Oc1ccc(Cl)cc1)C(=O)O`, for which the molecule was classed as inactive.

(Values after PubChem BioAssay AID2284333 (EPA ToxCast).)
